According to PubChem BioAssay AID624354 (Sanford-Burnham Center for Chemical Genomics, 2012):
Where “and” joins values, the source holds several entries; their conditions need not be identical. Identical values can stand only once. The whole screen tested about 360,000 compounds, of which about 3,800 (1.1%) were called active.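 Rule for the calls: active = compounds causing at least 50% loss of cell viability in the single-dose screen, relative to plate controls; inactive = the rest.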 The list comes from a sample in which actives are over-represented; it also holds similar structures and randomly drawn compounds.

Experiment: viability loss with TRAIL in NB7+C8 cells, primary screen, TRAIL sensitizer project, cell-based, ATPlite luminescence (AID 624354)
Conditions: at 10 µM, active compounds read high

SMILES | inhibition (viability loss, TRAIL sensitization)
CC(C(=O)Nc1ccccc1-c1ccccc1)N1CCOCC1 (stereo not given) | -42% (inactive)
COc1ccc(Br)cc1CN(C)C(=O)C1CC(=O)N(C2CCCC2)C1 (stereo not given) | -13.6% (inactive)
CCCc1cc(=O)[nH]c(SCC(=O)c2c(N)n(CC(C)C)c(=O)n(C)c2=O)n1 | 84.5% (active)
CNC(=O)n1ccc(C(=O)N2CCCCC2)n1 | -8.01% (inactive)
O=C(N/N=C/c1ccccc1O)/C(=C/c1ccccc1)CCO | 51.4% (active)
CC(C)(C)OC(=O)C[C@@H]1C/C=C\C[C@@H](CC(=O)N[C@H](CO)Cc2ccccc2)C(=O)NC[C@@H](c2ccccc2)OC1=O | 3.83% (inactive)
CNc1cncc(-c2cccc(C(=O)N3CCOCC3)c2)n1 | -18.4% (inactive)
O=C(NNC(=O)c1ccccc1O)c1ccccc1O | 59.8% (active)
Cc1ccc(SC(=O)COc2ccc(C)c(C)c2)cc1 | 3.37% (inactive)
CC(=O)Nc1ccc(C(=O)NNC(=O)CCCCC(=O)NNC(=O)c2ccc(NC(C)=O)cc2)cc1 | -1.99% (inactive)
CCCCOC(=O)CNc1nnc(SCC(=O)OCC)[nH]c1=O | 6.83% (inactive)
Cc1cccc(C(=O)OC(C)C(=O)NC2CCCc3ccccc32)c1O (stereo not given) | 12.2% (inactive)
O=C(CCl)Nc1ccc(Sc2ccc(NC(=O)CCl)cc2)cc1 | 51.1% (active)
CC1C(C)N(C(=O)CCl)c2ccccc2N1C(=O)CCl (stereo not given) | 88.6% (active)
COCCN(C(=O)c1ccco1)c1nnc(-c2ccc(OC)cc2)s1 | 15.7% (inactive)
CCOc1cc(/C=C(/C#N)c2ccc(Cl)cc2)cc(Cl)c1OCC(=O)O | 11.5% (inactive)
CNCC(O)c1ccc(O)c(O)c1 (stereo not given) | -0.467% (inactive)
CSc1ncccc1C(=O)Nc1nc2ccc(F)cc2s1 | 10.7% (inactive)
Cc1oc2c(c1C(=O)N1CCOCC1)C(=O)c1ccccc1C2=O | 88.8% (active)
Cc1ccc(C2Nc3ccccc3C(=O)N2CCN2CCNC2=O)cc1 (stereo not given) | -20.4% (inactive)
COc1ccc(NS(=O)(=O)c2ccc(C)c(C(=O)N(C)Cc3ccc(OC)cc3OC)c2)cc1 | 17.8% (inactive)
Cc1nc2ccccc2c(C)c1C(=O)c1ccc(F)cc1 | 2.13% (inactive)
COc1cccc(C(=O)Nc2ccc3nc4n(c(=O)c3c2)CCCCC4)c1 | 23.6% (inactive)

SMILES | inhibition (viability loss, TRAIL sensitization)
CCN(CC)c1ccc(/C=N/Nc2nc(C)cc(C)n2)c(O)c1 | 51.5% (active)
O=C(CNS(=O)(=O)c1ccc(Br)s1)NCc1ccc2c(c1)OCO2 | 0.95% (inactive)
COc1ccc([C@H]2CC(=O)C[C@@H](CCn3cc(CC4CCCC4)nn3)O2)cc1 | 6.31% (inactive)
Cc1ccccc1N(C(=O)CNC(=O)c1cccs1)C(C(=O)NC1CCCC1)c1ccncc1 (stereo not given) | 34.8% (inactive)
CCCN1C(=O)C(NC(C)=O)c2cc(OC)ccc21 (stereo not given) | -4.35% (inactive)
COc1cc(-c2nc(S(=O)(=O)c3ccc(Cl)cc3)c(N(C)C)o2)cc(OC)c1OC | -2.14% (inactive)
O=C1C2C3C=CC(C4CC34)C2C(=O)N1c1nccs1 (stereo not given) | -2% (inactive)
O=C(CCNC(=O)c1ccc(Br)cc1)Nc1cccc(S(=O)(=O)N2CCCCC2)c1 | 5.98% (inactive)
Cc1cc([N+](=O)[O-])c(=O)[nH]c1C | 16.2% (inactive)
O=C1c2ccccc2C(c2nc3ccccc3[nH]2)N1c1ccccc1 (stereo not given) | -17.6% (inactive)
OC1CN=C2Sc3ccccc3N2C1 (stereo not given) | -13.7% (inactive)
Cc1csc(NC(=O)CSc2ccc(-c3ccc(F)cc3)nn2)n1 | -13.9% (inactive)
Cc1ccc(C(C)C)c(OCCSc2nc3ccccc3n2CC(=O)O)c1 | -6.21% (inactive)
O=c1oc2ccccc2cc1-c1cn(-c2ccccc2)c(=S)[nH]1 | 82.7% (active)
COc1ccc(/C=C/CN2CCN(Cc3ccc(C)cc3)C(CCO)C2)cc1 (stereo not given) | -0.778% (inactive)
CC1CCCCC1NC(=O)CCS(=O)(=O)c1ccc2c(c1)NC(=O)CO2 (stereo not given) | -18.2% (inactive)
Cc1cc(C)n2nc(C(=O)OC(C)C(=O)c3cc(C)c(C)cc3C)nc2n1 (stereo not given) | -12.9% (inactive)
CCOC(=O)c1c(NC(=O)c2ccc(S(=O)(=O)N(C)CC3CCCO3)cc2)sc2c1CC(C)(C)NC2(C)C (stereo not given) | 26.5% (inactive)
CCOc1ccc(NC(=O)N(CCC(C)C)C(C)c2ccco2)cc1 (stereo not given) | -2% (inactive)
COC(C(=O)Nc1ccc(S(=O)(=O)Nc2ccc(C)c(C)c2)cc1)c1ccccc1 (stereo not given) | 5.37% (inactive)
Clc1ccc(Nc2ccc3ccccc3n2)cc1 | 22.5% (inactive)
O=C(CC1SC(N2CCOCC2)=NC1=O)Nc1ccccc1F (stereo not given) | 7.68% (inactive)
C=CCN(CC=C)S(=O)(=O)c1ccc(C(=O)Nc2nc3c(s2)CCc2ccccc2-3)cc1 | 28.5% (inactive)

SMILES | inhibition (viability loss, TRAIL sensitization)
CN(C(=O)Nc1ccc(Cl)cc1)n1cnc2ccccc2c1=O | 7.39% (inactive)
CCOc1ccc(C(C)=O)cc1COC(=O)CNC(=O)c1cccs1 | -4.84% (inactive)
COc1ccc(OC)c(-n2nnnc2SCC(=O)Nc2cc(C)ccc2OC)c1 | -4.79% (inactive)
CC(C)CC(=O)N1CCN(Cc2ccccc2Br)CC1 | -13.2% (inactive)
Cc1cccc(NS(=O)(=O)c2cccc(C(=O)NNC(=O)c3ccccc3O)c2)c1 | 24.7% (inactive)
CCOc1ccc(NC(=O)CCCCCN2C(=O)[C@@H]3Cc4ccccc4CN3C2=O)cc1 | 9.4% (inactive)
O=C(COc1cccc(F)c1)Oc1ccc(C(=O)c2ccccc2)cc1 | 7.92% (inactive)
Cc1ccc(/C=N/NC(=O)c2sccc2OCc2ccc(F)cc2)cc1 | 15.2% (inactive)
CCCc1cc(=O)[nH]c(SCC(=O)N2C(C)CCCC2C)n1 (stereo not given) | -9.5% (inactive)
O=C(Oc1ccc(-c2nc(-c3ccccn3)no2)cc1)c1ccccc1 | 72% (active)
COc1cccc(C(=O)Nc2ccc(N3CCCC3)cc2)c1 | 46.7% (active)
CCc1ccc2oc(-c3ccc(N)cc3)nc2c1 | 74.9% (active)
CC(=O)c1sc(N)nc1C | -3.29% (inactive) and -3.98% (inactive)
N#Cc1ccccc1NC(=O)c1ccc2c(c1)OCO2 | 0.697% (inactive)
O=C(NCCCN1CCCCC1)C1CC(=O)N(CCc2ccccc2)C1 (stereo not given) | 1% (inactive)
COc1ccc(COC[C@H](CC(C)C)N2CCN(C(=O)c3cccc(C(F)(F)F)c3)CCC2=O)cc1 | -6.73% (inactive)
CN(C)N=Nc1ccc2nc[nH]c2c1 | -7.76% (inactive)
COc1ccc([N+](=O)[O-])cc1NC(=O)C(C)OC(=O)C1c2ccccc2Oc2ccccc21 (stereo not given) | 5.23% (inactive)
COc1ccc2c(c1)CCCO[C@]21O[C@H](CCO)C[C@H](O)[C@H]1O | 2.33% (inactive)
CC(C)CCNC(=O)c1ccc2c(Cl)c3c(nc2c1)CCC3 | 63.8% (active)
CCCCN1CC(N2CCN(Cc3cccc(C)c3)CC2)CS1(=O)=O (stereo not given) | 4.54% (inactive)
Cc1ccc(C)c(NC(=O)CSc2nc3c(oc4ccccc43)c(=O)n2-c2ccccc2)c1 | -5.26% (inactive)
Cc1ccc(-c2cn3cc(C)ccc3n2)cc1 | 87.8% (active)

SMILES | inhibition (viability loss, TRAIL sensitization)
Cc1ccc(S(=O)(=O)NCc2cn3ccsc3n2)c(C)c1 | -5.68% (inactive)
Cc1nc(Cl)c2oc3ccccc3c2n1 | 69.6% (active)
Cc1cc(=O)[nH]c(N/N=C/c2c(C)nn(-c3ccccc3Cl)c2Cl)n1 | -2.12% (inactive)
Cc1nc2cc(NC(=O)Nc3cccc(F)c3)ccc2n1C | 63.6% (active)
Cc1ccc(-c2ccc(=O)n(CC(=O)NCCCN3CCCCC3)n2)cc1 | 16% (inactive)
O=C(CN1CCN(C/C=C/c2ccccc2)CC1)Nc1ccc(F)cc1F | 8.21% (inactive)
C[C@H]1[C@H]2c3nc4ccccc4n3C[C@H]1ON2C1CCCCC1 | -6.24% (inactive)
CC(C)CNC(=O)COC(=O)c1ccccc1OCC(=O)Nc1ccc(Br)cc1 | 5.47% (inactive)
COc1cccc2cc(/C(C)=N/NC(=O)c3ccco3)oc12 | 4.04% (inactive)
CN(C(=O)CSc1nnc(-c2ccc3c(c2)OCO3)o1)C1CCS(=O)(=O)C1 (stereo not given) | -7.74% (inactive)
COc1ccc(CC(N)c2csc(NC(=O)NC(c3ccccc3)c3ccccc3)n2)cc1 (stereo not given) | 44.6% (inactive)
CSc1nnc(NC(=O)c2nc(S(=O)(=O)Cc3ccc(C)cc3)ncc2Cl)s1 | 66.5% (active)
COC(=O)/C(=C\Nc1ccccc1)NC(=O)c1ccc(Cl)cc1Cl | 10.1% (inactive)
O=C(CSc1ncnc2c1nnn2Cc1ccc(F)cc1)NC1CCCC1 | -9.39% (inactive)
CCN(CC)CCN(C)C(c1ccnc2ccccc12)c1nnnn1-c1ccc2c(c1)OCCO2 (stereo not given) | -12.3% (inactive)
CCOc1cc(/C=N/NC(=O)c2c(C)nc3ccc(Cl)cn23)ccc1O | -7.66% (inactive)
COc1ccc(N2CCN(C(=O)C3CCN(S(=O)(=O)c4ccc(C)cc4)CC3)CC2)cc1 | -4.63% (inactive)
Cc1ccc2cccc(OCCCOc3ccccc3CO)c2n1 | -4.7% (inactive)
CCCC(=O)Nc1ccc(C(=O)N/N=C/c2ccc[nH]2)cc1 | 93.8% (active)
COC(=O)C1=C[C@@H](C(=O)OC)[C@@H]2C3=C(C(=O)[C@]2(C)NC(=O)c2ccccc2)[C@H](C)n2c(=O)n(C)c(=O)n2[C@@H]3C1 | -3.47% (inactive)
Cc1occc1C(=O)N/N=C/c1ccc(-c2cccc([N+](=O)[O-])c2)o1 | -8.06% (inactive)
